# Numbering of substitutions follows the chain as printed.
# How the values were obtained:
# Assay in all cases: yeast three-hybrid, YBZ-1, SC-Leu-His + 0.5 mM 3-AT, 4 days
# Details in all cases: tags: N-Gal4 AD-HA kept; label: inside an RPR1-promoter hybrid RNA with tandem MS2 sites; ssRNA
# PUM1 PUF domain R6-QWR = biological target: T1, PUM1 PUF domain R6-QWR (Homo sapiens, UniProt Q14671 828-1176, N1043Q;Y1044W;Q1047R)
# T1 sequence: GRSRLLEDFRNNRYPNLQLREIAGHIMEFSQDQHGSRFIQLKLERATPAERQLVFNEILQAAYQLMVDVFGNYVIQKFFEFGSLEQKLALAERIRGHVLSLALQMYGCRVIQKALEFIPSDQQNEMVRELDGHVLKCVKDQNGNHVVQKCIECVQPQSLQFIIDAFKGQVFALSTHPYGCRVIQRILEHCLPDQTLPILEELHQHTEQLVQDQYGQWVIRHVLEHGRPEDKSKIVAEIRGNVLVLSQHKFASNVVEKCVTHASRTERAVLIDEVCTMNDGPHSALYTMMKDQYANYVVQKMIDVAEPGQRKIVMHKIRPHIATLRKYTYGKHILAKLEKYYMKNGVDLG
# In short: (§1)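 Matching RNA elements and Pumilio-1 PUF domain libraries, randomized at the three base-contacting residues of every repeat, were co-expressed from a centromeric plasmid in strain YBZ-1 (LexA–MS2 coat fusion, HIS3 reporter). The repeat regions were PCR-amplified and Illumina-sequenced from cells grown four days on SC-Leu (input) or SC-Leu-His + 0.5 mM 3-AT (selection). The interaction score is the log change in variant frequency from input to selection. It is computed in log2, with a pseudocount of 1 for absent variants.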
# PUM1 PUF domain R4-PFC = PUM1 PUF domain R4-PFC (Homo sapiens, UniProt Q14671 828-1176, N971P;H972F;Q975C)
# In short: as §1
# PUM1 PUF domain R4-NRG = PUM1 PUF domain R4-NRG (Homo sapiens, UniProt Q14671 828-1176, H972R;Q975G)
# In short: as §1
# PUM1 PUF domain R5-KSG = PUM1 PUF domain R5-KSG (Homo sapiens, UniProt Q14671 828-1176, C1007K;R1008S;Q1011G)
# In short: as §1
# PUM1 PUF domain R5-RRY = PUM1 PUF domain R5-RRY (Homo sapiens, UniProt Q14671 828-1176, C1007R;Q1011Y)
# In short: as §1
# PUM1 PUF domain R2-PYE = PUM1 PUF domain R2-PYE (Homo sapiens, UniProt Q14671 828-1176, N899P;Q903E)
# In short: as §1
# PUM1 PUF domain R7-RWP = PUM1 PUF domain R7-RWP (Homo sapiens, UniProt Q14671 828-1176, S1079R;N1080W;E1083P)
# In short: as §1
# PUM1 PUF domain R6-QHR = biological target: T2, PUM1 PUF domain R6-QHR (Homo sapiens, UniProt Q14671 828-1176, N1043Q;Y1044H;Q1047R)
# T2 sequence: T1 sequence with W217H
# In short: as §1
# PUM1 PUF domain R6-FWK = biological target: T3, PUM1 PUF domain R6-FWK (Homo sapiens, UniProt Q14671 828-1176, N1043F;Y1044W;Q1047K)
# T3 sequence: T1 sequence with Q216F, R220K
# In short: as §1
# PUM1 PUF domain R8-KRS = PUM1 PUF domain R8-KRS (Homo sapiens, UniProt Q14671 828-1176, N1122K;Y1123R;Q1126S)
# In short: as §1
sequence,measurement,setting,value
GGCUAGAACUAGUGGAUCCCCCGGCGCCCGGCGGCUCGAGCCCGGGUAAGUGCAAAUAGUCUGCAUGCCGCCGGGCGCCAUGCCUGCAGGUCGACUCUAGAAAACAUG,binding signal,PUM1 PUF domain R6-QWR,2.4 log2 enrichment (interaction score)
GGCUAGAACUAGUGGAUCCCCCGGCGCCCGGCGGCUCGAGCCCGGGUAAGUGUAUAUAGUCUGCAUGCCGCCGGGCGCCAUGCCUGCAGGUCGACUCUAGAAAACAUG,binding signal,PUM1 PUF domain R4-PFC,7.01 log2 enrichment (interaction score)
same,binding signal,PUM1 PUF domain R4-NRG,2.73 log2 enrichment (interaction score)
GGCUAGAACUAGUGGAUCCCCCGGCGCCCGGCGGCUCGAGCCCGGGUAAGUGUUAAUAGUCUGCAUGCCGCCGGGCGCCAUGCCUGCAGGUCGACUCUAGAAAACAUG,binding signal,PUM1 PUF domain R5-KSG,2.98 log2 enrichment (interaction score)
same,binding signal,PUM1 PUF domain R5-RRY,3.28 log2 enrichment (interaction score)
GGCUAGAACUAGUGGAUCCCCCGGCGCCCGGCGGCUCGAGCCCGGGUAAGUGUAAAAAGUCUGCAUGCCGCCGGGCGCCAUGCCUGCAGGUCGACUCUAGAAAACAUG,binding signal,PUM1 PUF domain R2-PYE,5.7 log2 enrichment (interaction score)
GGCUAGAACUAGUGGAUCCCCCGGCGCCCGGCGGCUCGAGCCCGGGUAAGUGUCAAUAGUCUGCAUGCCGCCGGGCGCCAUGCCUGCAGGUCGACUCUAGAAAACAUG,binding signal,PUM1 PUF domain R5-KSG,3.24 log2 enrichment (interaction score)
same,binding signal,PUM1 PUF domain R5-RRY,4.32 log2 enrichment (interaction score)
GGCUAGAACUAGUGGAUCCCCCGGCGCCCGGCGGCUCGAGCCCGGGUAAGUCUAAAUAGUCUGCAUGCCGCCGGGCGCCAUGCCUGCAGGUCGACUCUAGAAAACAUG,binding signal,PUM1 PUF domain R7-RWP,4.98 log2 enrichment (interaction score)
GGCUAGAACUAGUGGAUCCCCCGGCGCCCGGCGGCUCGAGCCCGGGUAAGUGUAAAUAGUCUGCAUGCCGCCGGGCGCCAUGCCUGCAGGUCGACUCUAGAAAACAUG,binding signal,PUM1 PUF domain R4-PFC,7.66 log2 enrichment (interaction score)
same,binding signal,PUM1 PUF domain R5-RRY,1.18 log2 enrichment (interaction score)
same,binding signal,PUM1 PUF domain R6-QHR,6.41 log2 enrichment (interaction score)
same,binding signal,PUM1 PUF domain R4-NRG,3.35 log2 enrichment (interaction score)
same,binding signal,PUM1 PUF domain R6-FWK,2.07 log2 enrichment (interaction score)
same,binding signal,PUM1 PUF domain R6-QWR,2.53 log2 enrichment (interaction score)
same,binding signal,PUM1 PUF domain R8-KRS,1.29 log2 enrichment (interaction score)
GGCUAGAACUAGUGGAUCCCCCGGCGCCCGGCGGCUCGAGCCCGGGUAAGUGUACAUAGUCUGCAUGCCGCCGGGCGCCAUGCCUGCAGGUCGACUCUAGAAAACAUG,binding signal,PUM1 PUF domain R4-PFC,5.29 log2 enrichment (interaction score)
same,binding signal,PUM1 PUF domain R4-NRG,0.43 log2 enrichment (interaction score)
GGCUAGAACUAGUGGAUCCCCCGGCGCCCGGCGGCUCGAGCCCGGGUAAGCGUAAAUAGUCUGCAUGCCGCCGGGCGCCAUGCCUGCAGGUCGACUCUAGAAAACAUG,binding signal,PUM1 PUF domain R8-KRS,3.28 log2 enrichment (interaction score)

# Reference: publication PMC8384837, “Expanding the binding specificity for RNA recognition by a PUF domain”
